# According to the OligoGym collection:
# Target: PEG10
# Test: pooled miR-30 sensor sort-seq; sequence = guide strand
# Settings: shRNA
# Further: reference of the scale not given here.
row,Sequence,sensor-assay potency score (higher = more potent)
1,TTAAGTTGTTGATCTCTTCAGA,-0.104
2,TTCCACTTGCTCTCGAAGGGTG,-0.417
3,TGTCAGCGTAGTGACCTCCTGT,-0.0667
4,TTGCCATCGAACTTCTCTGGGA,-0.275
5,TTTGGCAACCTCTCGCCTCTGA,-0.158
6,TCAACTGAGAAATCCCTGGTGC,0.598
7,TTCTCTGGGAGGTCTTCTGGGC,-0.944
8,TCTTTCTTTTTCTTCCTGCGTC,-0.141

# Target: PEG3
# Test: as above
# Settings: shRNA
row,Sequence,sensor-assay potency score (higher = more potent)
1,TTGATCGTGAATCGAGCCCTTC,-0.255
2,TTATAGTATGACTCTTCTGAGA,-1.1
3,TTCTTCTACCTGAATCTCTTGA,0.127
4,TTATCATCTGACATTCTGGGGA,0.23
5,TTCAATGAAATGTCCTTCCAGT,0.297
6,TTGATCTTCACCTTCTTCTGGG,0.701
7,TTTCTTTTTAGCACGAGCCTTC,-0.635
8,TAATCTCTCTGATACTCGCTGA,-0.226
9,TTGTGTTGAGGTCTTCGCTGGT,0.119
10,TTCACTGACAGCCACACTGTGG,-0.755
11,ATAACCTCTAGCATGAATCTTC,-0.113
12,TTTGTCATCAGGGTCATCCTTC,0.301

# Target: PELI3
# Test: as above
# Settings: shRNA
row,Sequence,sensor-assay potency score (higher = more potent)
1,ATCATGTGTATACTCCACTATG,-1.35
2,ATTGGTGGTCAGTCCATCCATC,-0.798
3,TCTGTGTCGCTATCATGTGTAT,-0.903
4,TACACATTCCCACAGACCGAGA,-1.66
5,TATCATGTGTATACTCCACTAT,-0.135
6,TGTCTGTGTCGCTATCATGTGT,-0.284
7,TTGCTAGAGGCATCGAAGCCAG,-0.912
8,TGGAACATGTCTGTGTCGCTAT,0.131
9,TCAATCATGTTCTCTGTGGAGC,-0.446
10,TGTATACTCCACTATGACCGAG,-0.429
11,ATCATGTTCTCTGTGGAGCGGC,-0.826
12,AAGTCAATCATGTTCTCTGTGG,-0.484

# Target: PEX11G
# Test: as above
# Settings: shRNA
row,Sequence,sensor-assay potency score (higher = more potent)
1,AAGAGTCGCAAGATGGTCCTGC,0.55
2,TTGGGTGGACACCACCAACAGA,-1.13
3,TTGCTTAGTGTAGACAAACATG,-1.38
4,TAGACAAACATGGCCAGGTCAT,-0.9
5,TTAGTGTAGACAAACATGGCCA,-0.26
6,CAGAACTCCACCAACCAGCTGG,-1.04
7,TTCCCTAGGACGGAGACACAGC,-1.05
8,TTCAGCAGCATCCACAGGGACC,-1.68
